This is part of a sample that, as a whole, favours compounds with a hit. Of some 79,000 tested, about 15% had one in any assay. Cut-off read from the data, not from the text of the source: active = growth inhibition above about 70%; inactive = the rest.
Key:
[1] = NCI Yeast Anticancer Drug Screen. Data for the rad50 strain (AID 155);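 note: 0% = growth of vehicle-only cultures of the same strain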; settings: S. cerevisiae rad50 strain growth inhibition; at 50.0 µM; stronger effect = higher value
Summary of the method: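 Relative growth inhibition (compound vs vehicle) was measured in yeast with a defined repair-gene alteration.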

[2] = NCI Yeast Anticancer Drug Screen. Data for the mec2-1 strain (AID 157); settings: S. cerevisiae mec2-1 strain, at 50.0 µM, stronger effect = higher value
Summary of the method: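 Mutant yeast (mec2-1) grown with compound; growth inhibition relative to vehicle control reported.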

[3] = NCI Yeast Anticancer Drug Screen. Data for the sgs1 mgt1 strain (AID 161);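 note: 0% = growth of cultures given vehicle only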; settings: S. cerevisiae sgs1 mgt1 strain, at 50.0 µM, stronger effect = higher value
Summary of the method: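 Growth of a repair-deficient yeast mutant was monitored after compound treatment and expressed as inhibition relative to vehicle-treated cultures.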

[4] = NCI Yeast Anticancer Drug Screen. Data for the cln2 rad14 strain (AID 165);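 note: 0% = growth equal to vehicle treated cultures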; settings: S. cerevisiae cln2 rad14 strain, at 50.0 µM, stronger effect = higher value
Summary of the method: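 Readout is yeast growth inhibition versus vehicle-treated controls, using a strain with cln2 and rad14 alterations exposed to compound.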

[5] = NCI Yeast Anticancer Drug Screen. Data for the bub3 strain (AID 167); settings: S. cerevisiae bub3 mutant strain, at 50.0 µM, stronger effect = higher value
Summary of the method: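 Screening used yeast with an engineered genetic alteration affecting cell cycle control. Compound-exposed cultures were compared with vehicle cultures, and reduced growth was taken as inhibition.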

[6] = NCI Yeast Anticancer Drug Screen. Data for the mlh1 rad18 strain (AID 175); settings: S. cerevisiae mlh1 rad18 strain growth inhibition; at 50.0 µM; stronger effect = higher value
Summary of the method: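 Genetically defined yeast (DNA repair-deficient) exposed to compounds; growth inhibition determined relative to vehicle.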

Measured: growth inhibition

C/C(=N/N(CCCCN(/N=C(/C)c1ccccc1)c1ccccc1)c1ccccc1)c1ccccc1
inactive: [1] 48.5% | [2] 13.2% | [3] 17.1% | [4] 26.3% | [5] 1.55% | [6] 39.2%

CCCS(=O)(=O)N/N=C(\C)c1cccs1
inactive: [1] 3.65% | [2] -8.1% | [3] 3.25% | [4] -35.5% | [5] 1.35% | [6] -4.2%

CCCCOB(OCCCC)Oc1c(C(C)(C)C)cccc1C(C)(C)C
inactive: [1] 2.7% | [2] -4.6% | [3] -4.7% | [4] 9.8% | [5] -5.65% | [6] 3.75%

CCCCSc1ncnc2nc(C)[nH]c12
inactive: [1] -9.85% | [2] -20.6% | [3] -7.7% | [4] -25.6% | [5] -14% | [6] -12.7%

C#CCN
inactive: [1] 9.25% | [2] 2% | [3] 2.8% | [4] 3.75% | [5] 8.05% | [6] -12.7%

CCN(CC)c1ccc(/C=N\N(C)C)cc1
inactive: [1] 0.2% | [2] -13.2% | [3] -4.8% | [4] -48.1% | [5] -1.65% | [6] -6.55%

CS(=O)(=O)CC(O)(c1ccc(Cl)cc1)c1ccccn1 (stereo not given)
inactive: [1] 11.5% | [2] 0.85% | [3] -6.55% | [4] -21.6% | [5] -0.8% | [6] 3.8%

Cc1ccc(C2SC(N)=Nc3c2c(C)nn3C(=O)c2ccncc2)cc1 (stereo not given)
inactive: [1] -27.6% | [2] -33.2% | [3] -20% | [4] -21.7% | [5] -28% | [6] -23.6%

CN(N)c1nc2c(N)ncnc2n1C1OC(CO)C(O)C1O (stereo not given)
inactive: [1] 25.9% | [2] 24.1% | [3] 30.6% | [4] 13.8% | [5] 30% | [6] 48.3%

CC(C)CCOCC(O)CNCCN (stereo not given)
inactive: [1] 12.6% | [2] 2.5% | [3] -14.7% | [4] 5.1% | [5] -1% | [6] 12.3%

CCOC(=O)/C=C/CC1CCNC1 (stereo not given)
inactive: [1] -22.8% | [2] -2.6% | [3] -13.4% | [4] -52% | [5] -1.5% | [6] -6%

N#Cc1cccc(N(C(=O)c2ccccc2)c2ccccc2)n1
inactive: [1] 4.35% | [2] 7.9% | [3] -4.5% | [4] 0.1% | [5] 41% | [6] 24.9%

C=Nc1ccc(C)cc1
inactive: [1] 6.7% | [2] -14.8% | [3] -12% | [4] -15.7% | [5] -2.7% | [6] -18.4%

CNC(C#N)c1ccc(OC)cc1 (stereo not given)
inactive: [1] 3.55% | [2] 17.9% | [3] -26.9% | [4] -17.4% | [5] -9.75% | [6] -28.4%

Nc1cc(=O)[nH]c2ncnn12
inactive: [1] 18.2% | [2] -12% | [3] 2.4% | [4] 6.2% | [5] 4% | [6] 20.1%

CN(C)c1nc(N/N=C\C(O)C(O)C(O)C(O)CO)nc(N(C)C)n1 (stereo not given)
inactive: [1] -1.55% | [2] 2.45% | [3] -7.1% | [4] 1.15% | [5] 32.1% | [6] 9%

O=[N+]([O-])C1CCCCC1
inactive: [1] -11.8% | [2] -34.6% | [3] 3.3% | [4] 17.6% | [5] -8.35% | [6] 14.1%

c1ccc(C2c3ccccc3-c3ncnc(N4CCCCC4)c32)cc1 (stereo not given)
inactive: [1] 9.4% | [2] -3.15% | [3] 24.8% | [4] 15.1% | [5] -0.45% | [6] 14.7%

NC(=O)ON=C1CCN(Cc2ccccc2)CC1
inactive: [1] 30.4% | [2] 15.4% | [3] 10.7% | [4] 18.9% | [5] 10.2% | [6] 21.4%

CN(c1ccccc1Cl)S(=O)(=O)c1ccccc1[N+](=O)[O-]
inactive: [1] 5.15% | [2] -30.1% | [3] 31.2% | [4] -18% | [5] 38% | [6] 2.95%
